Our source for the Inhibition values is ChEMBL document CHEMBL1157539, “Thousands of chemical starting points for antimalarial lead identification” (Nature, 2010).

Common to all, as to type: functional
The test system of assay [1] is Plasmodium falciparum. Nature of the assay: GSK_TCMDC: Inhibition of Plasmodium falciparum 3D7 in whole red blood cells, using parasite LDH activity as an index of growth. Test compounds present at 2uM.
Assay [2] relates to Plasmodium falciparum. Nature of the assay: GSK_TCMDC: Inhibition of Plasmodium falciparum Dd2 in whole red blood cells, using parasite LDH activity as an index of growth. Test compounds present at 2uM.
A further assay deals with HepG2. Nature of the assay: GSK_TCMDC: Percent inhibition of human HepG2 cell line. Test compounds present at 10uM.

By Inhibition is commonly meant the change of the read-out against control, counted positive when it falls. A lower Inhibition goes with little suppression. For the molecule `Cc1ccc(Cc2c(N)nc3nc(N)nc(N)c3c2C)cc1.Cl`, the Inhibition in the assay on Plasmodium falciparum [1] is given as 95%; in the assay with Plasmodium falciparum [2] it was 8%; with HepG2, 59%.
On to `COc1ccc2nccc(NC(=O)N3CCC(NCCOc4cc(F)cc(F)c4)CC3)c2n1.O=C(O)C(=O)O`, for which the figures for the Inhibition in the assay on Plasmodium falciparum [1], in the assay with Plasmodium falciparum [2] and in the assay with HepG2 were 86%, 38% and 14%, respectively.
Consider `CCOc1cc(C(=O)NCCCN2CCCCC2C)ccc1-c1nc2cc(Cl)ccc2[nH]1` (stereo unspecified), for which the Inhibition was determined as 89% with Plasmodium falciparum [1], 0% in the assay on Plasmodium falciparum [2] and 2% in the assay with HepG2.
With `CN1CCCC1CCNc1ncc2c(-c3ccc(NC(=O)Nc4cc(C(F)(F)F)ccc4F)c(F)c3)nn(C)c2n1.O=C(O)C(F)(F)F` (stereo unspecified), the Inhibition in the assay on Plasmodium falciparum [1] was 99%; in the assay on Plasmodium falciparum [2] it was 90%; with HepG2, 100%.
On the same counts, the results for `Cc1cc(N[C@@H](Cc2ccccc2)C(=O)NCCc2ccccc2)nc(NCCc2ccccc2)n1.O=C(O)C(F)(F)F` are 100%, 57% and 0%.
On the same counts, the results for `CCCCCOc1ccc(N2C(N)=NC(N)=NC2(C)C)cc1.Cl` are 97%, 0% and 24%.
In the case of `CC(=O)c1c(Cc2cccc(C(F)(F)F)c2)c[nH]c1C`, the Inhibition stood at 94% in the assay with Plasmodium falciparum [1], 92% in the assay with Plasmodium falciparum [2] and 6% with HepG2.
On the same counts, the results for `O=C(Nc1ccc(Cl)cc1)Nc1ccc(-c2ccc(-c3nc4ccccc4[nH]3)cc2)cc1` are 100%, 99% and 47%.
As for `Cc1ccc(-n2ncc(C(=O)Nc3cc(Cl)cc(Cl)c3)c2C2CCNCC2)cc1C.Cl`, the figures for the Inhibition in the assay with Plasmodium falciparum [1], with Plasmodium falciparum [2] and in the assay on HepG2 were 100%, 77% and 65%, respectively.
On the same counts, the results for `Cc1nc(-c2cccc(NC(C)C(=O)Nc3cc(C(F)(F)F)ccc3N3CCOCC3)c2)cs1` (stereo unspecified) are 82%, 97% and 3%.
On the same counts, the results for `CC(=O)N1CCC(C(=O)Nc2ccc(-c3cccc(-c4nc5cccc(C)c5[nH]4)c3)cc2)CC1` are 84%, 27% and 85%.
The corresponding values for `CCOC(=O)c1ccc(NC(=O)Nc2ccc(-c3ccc(-c4nc5cccc(C)c5[nH]4)s3)cc2)cc1` are 100%, 100% and 60%.
Turning to `COC(=O)c1cc(OC2CCOC2=O)cc2c1OC(C)(C)O2` (stereo unspecified), the figures for the Inhibition in the assay with Plasmodium falciparum [1], with Plasmodium falciparum [2] and in the assay on HepG2 were 97%, 0% and 6%, respectively.
The corresponding values for `CN1CCCN(Cc2ccc(-c3cccc(NC(=O)c4cccc(C#N)c4)c3)cc2)CC1.O=C(O)C(F)(F)F` are 100%, 64% and 17%.
On the same counts, the results for `CN1CCN=C1c1ccc(NC(=O)Nc2ccc(C3=NCCN3C)cc2)cc1.Cl` are 85%, 69% and 7%.
The corresponding values for `COc1cccc(CN2CCCN(Cc3cccc(NC(=O)c4ccc(Cl)c(Cl)c4)c3)CC2)c1.O=C(O)C(F)(F)F` are 89%, 11% and 26%.
On to `CCOc1cc[nH]c(=O)n1`, for which the Inhibition is given as 97% with Plasmodium falciparum [1], 95% in the assay on Plasmodium falciparum [2] and 0% with HepG2.
With `CCC1(CC)C(=O)N=C(N2CCCCC2)N(C)C1=O`, the Inhibition in the assay on Plasmodium falciparum [1] stood at 89%; with Plasmodium falciparum [2] it was 66%; in the assay with HepG2 it was 0%.
The corresponding values for `CC(C)(C)CC(C)(C)c1ccc(O)c(C(=O)Nc2ccc([N+](=O)[O-])cc2)c1` are 97%, 99% and 80%.
On the same counts, the results for `COCCn1c(-c2nc(-c3ccc(F)cc3)cnc2N)nc2ccccc21` are 98%, 98% and 16%.
Consider `CN(C)Cc1cccc(-c2ccc(NC(=O)c3ccc4c(=O)n(Cc5ccoc5)cnc4c3)cc2)c1`, for which the figures for the Inhibition with Plasmodium falciparum [1], with Plasmodium falciparum [2] and with HepG2 were 98%, 9% and 54%, respectively.
Consider `O=C(Nc1ccc(Cl)cc1)N1CCN(C2CCCCC2)CC1`, for which the results for the Inhibition with Plasmodium falciparum [1], in the assay with Plasmodium falciparum [2] and with HepG2 were 93%, 0% and 17%, respectively.
The corresponding values for `CCc1cccc2c(C#N)cn(CC(=O)Nc3ccc(OC)cc3)c12` are 97%, 76% and 0%.
On the same counts, the results for `COc1ccccc1Cc1nc2ccccc2nc1SCC(=O)Nc1cccc(C(F)(F)F)c1` are 97%, 91% and 8%.
With `C=CCNS(=O)(=O)c1ccc(NC(=O)C(C)Oc2ccc([N+](=O)[O-])cc2)cc1` (stereo unspecified), the Inhibition was 100% in the assay on Plasmodium falciparum [1], 100% in the assay with Plasmodium falciparum [2] and 14% in the assay with HepG2.
With `N#Cc1ccc(NC(=O)NC2CCN(CCCCCNC(=O)/C=C/c3ccc(Cl)c(Cl)c3)CC2)cc1`, the Inhibition stood at 98% in the assay with Plasmodium falciparum [1], 4% with Plasmodium falciparum [2] and 15% with HepG2.
For `COc1ccc(CNCc2ccc(-c3cccc(-c4nc5cc(F)ccc5[nH]4)c3)cc2)cc1.O=C(O)C(F)(F)F`, the Inhibition is on record as 100% in the assay on Plasmodium falciparum [1], 94% in the assay on Plasmodium falciparum [2] and 33% with HepG2.
Take `CCn1c2ccccc2c2cc(Cc3cnc(N)nc3N)ccc21.Cl`: the Inhibition turned out to be 94% with Plasmodium falciparum [1], 0% in the assay with Plasmodium falciparum [2] and 28% in the assay with HepG2.
The corresponding values for `CS(=O)(=O)CCNc1cc(N2CCc3ncnc(Nc4ccc(OCc5cccc(F)c5)c(Cl)c4)c3C2)ncn1` are 96%, 50% and 0%.
The corresponding values for `Cc1ccoc1C(=O)Nc1cccc(-c2cccc(-c3nc4cccc(C)c4[nH]3)c2)c1` are 100%, 79% and 17%.
On the same counts, the results for `COCCN1CCN(Cc2ccc(-c3cccc(-c4nc5ccccc5[nH]4)c3)cc2)CC1.O=C(O)C(F)(F)F` are 93%, 10% and 32%.
Regarding `CCc1ccc(OCc2ccccc2C(=O)Nc2ccc3nc(C)cc(N)c3c2)cc1.Cl`, the Inhibition with Plasmodium falciparum [1] worked out at 99%; in the assay with Plasmodium falciparum [2] it was 74%; in the assay on HepG2, 98%.
`COc1cc(-c2[nH]c(-c3ccc(OCCN(C)C)cc3)cc2-c2ccncc2)ccc1Cl.Cl`: the Inhibition in the assay on Plasmodium falciparum [1] came out at 93%; with Plasmodium falciparum [2] it was 33%; with HepG2, 3%.
With `O=C(Nc1cccc(-c2nn3ncccc3c2-c2ccnc(Nc3ccccc3)n2)c1)c1c(F)cccc1F`, the Inhibition worked out at 98% in the assay with Plasmodium falciparum [1], 96% with Plasmodium falciparum [2] and 51% in the assay with HepG2.
Consider `Cc1cccc(NC(=O)c2ccc(C(=O)NC3CCN(CC4CCCCC4)C3)cc2)c1.O=C(O)C(F)(F)F` (stereo unspecified), for which the Inhibition is listed as 88% in the assay on Plasmodium falciparum [1], 3% in the assay with Plasmodium falciparum [2] and 17% in the assay on HepG2.
The corresponding values for `CC(C)(C)SCC(O)Cn1c2ccc(Br)cc2c2cc(Br)ccc21` (stereo unspecified) are 87%, 79% and 4%.
As for `COc1ccc2[nH]c(-c3ccccc3)cc(=NN=Cc3ccncc3)c2c1`, the Inhibition in the assay on Plasmodium falciparum [1] is listed as 99%; with Plasmodium falciparum [2], 27%; with HepG2 it was 14%.
On the same counts, the results for `COc1c(OC)c(OC)c2ccccc2c1CNCCCCCCNCc1c(OC)c(OC)c(OC)c2ccccc12.Cl` are 100%, 71% and 99%.
With `O=C(Nc1cccc(CN2CCCN(Cc3ccc(O)cc3)CC2)c1)c1ccc(-c2ccccc2)cc1.O=C(O)C(F)(F)F`, the results for the Inhibition in the assay with Plasmodium falciparum [1], with Plasmodium falciparum [2] and with HepG2 were 100%, 93% and 33%, respectively.
Regarding `O=C(Nc1ccc(Cl)cc1)Nc1cccc(-c2cccc(-c3nc4cc(C(F)(F)F)ccc4[nH]3)c2)c1`, the Inhibition came out at 99% in the assay on Plasmodium falciparum [1], 97% in the assay on Plasmodium falciparum [2] and 87% in the assay on HepG2.
The corresponding values for `Cc1cc(=O)c(-c2ccc(Oc3cccc(OC(F)(F)F)c3)cc2)c(C)[nH]1` are 97%, 96% and 13%.
On the same counts, the results for `COc1cc2nc(N3CCC(CNC(=O)c4ccc(-c5ccc(-c6noc(C)n6)cc5C)cc4)CC3)nc(N)c2cc1OC` are 100%, 99% and 99%.
In the case of `Br.CCCC1N=C(N)N=C(N)N1c1ccc(C)c(C)c1` (stereo unspecified), the values for the Inhibition in the assay with Plasmodium falciparum [1], in the assay on Plasmodium falciparum [2] and in the assay with HepG2 were 95%, 0% and 7%, respectively.
The corresponding values for `CC[C@H](NC(=O)c1c(CN2CCC(N3CCCCC3)CC2)c(-c2ccccc2)nc2cc(O)ccc12)c1ccccc1` are 94%, 13% and 15%.
On the same counts, the results for `N#Cc1ccc(N2CCN(Cc3cccc(-c4cccc(-c5nc6cc(F)ccc6[nH]5)c4)c3)CC2)nc1.O=C(O)C(F)(F)F` are 90%, 52% and 26%.
On the same counts, the results for `CCOc1cc2ncnc(Nc3ccc(OCc4ccccc4Br)c(OC)c3)c2cc1OCC.Cl` are 100%, 82% and 1%.
On to `Clc1ccc(-c2cc(-c3csc(NCCN4CCCCC4)n3)on2)cc1`, for which the Inhibition amounted to 91% with Plasmodium falciparum [1], 30% with Plasmodium falciparum [2] and 81% in the assay with HepG2.
On to `O=C(NCc1cccc2ccccc12)C(c1cc2ccccc2o1)N1CCN(C(c2ccccc2)c2ccccc2)CC1` (stereo unspecified), for which the values for the Inhibition in the assay on Plasmodium falciparum [1], with Plasmodium falciparum [2] and with HepG2 were 99%, 90% and 0%, respectively.
With `N#Cc1cccc(C(=O)Nc2cccc(-c3ccc(C(=O)NCCCN4CCOCC4)cc3)c2)c1`, the results for the Inhibition with Plasmodium falciparum [1], with Plasmodium falciparum [2] and in the assay on HepG2 were 96%, 21% and 21%, respectively.
`CC1CN(Cc2ccccc2)CCN1c1ccc(NC(=O)c2cccs2)cc1.O=C(O)C(F)(F)F` (stereo unspecified): the Inhibition in the assay on Plasmodium falciparum [1] turned out to be 96%; with Plasmodium falciparum [2] it was 96%; in the assay with HepG2 it was 0%.
Turning to `Oc1cccc(-c2nc(-c3cccc(I)c3)c(-c3ccc(-c4nc(-c5cccc(O)c5)[nH]c4-c4cccc(I)c4)cc3)[nH]2)c1`, the figures for the Inhibition in the assay with Plasmodium falciparum [1], in the assay with Plasmodium falciparum [2] and with HepG2 were 96%, 66% and 0%, respectively.
Consider `COc1cc(OC)cc(-c2nc3ccc(OCCN(C)C)c(C#N)c3[nH]2)c1`, for which the Inhibition with Plasmodium falciparum [1] is 99%; in the assay with Plasmodium falciparum [2], 25%; with HepG2, 4%.
Regarding `FC(F)(F)c1ccc2[nH]ccc(=NN=Cc3cccc(Cl)c3)c2c1`, the Inhibition in the assay with Plasmodium falciparum [1] was 97%; in the assay on Plasmodium falciparum [2], 2%; in the assay with HepG2 it was 0%.
Turning to `CCOc1c(OC)ccc2c1CCN(CCN1CCC(NC(=O)c3ccc(-c4cccc(C(F)(F)F)c4C(F)(F)F)cc3)CC1)C2`, the Inhibition in the assay with Plasmodium falciparum [1] is on record as 100%; in the assay with Plasmodium falciparum [2] it was 57%; in the assay on HepG2, 30%.
On the same counts, the results for `O=C(Nc1cccc(C(F)(F)F)c1)c1ccc(S(=O)(=O)NC2CCN(CC3CCCCC3)C2)cc1.O=C(O)C(F)(F)F` (stereo unspecified) are 92%, 0% and 16%.
On the same counts, the results for `COc1cccc(OC)c1OCCCOc1c(C)nc(N)nc1N.Cl` are 97%, 0% and 31%.
In the case of `Cc1cccc2nc(-c3cccc(-c4cccc(CNC(C)C)c4)c3)[nH]c12.O=C(O)C(F)(F)F`, the Inhibition with Plasmodium falciparum [1] is reported as 100%; in the assay on Plasmodium falciparum [2], 98%; with HepG2 it was 29%.
As to `CN1CCN(Cc2ccc(-c3ccc4c(Nc5ccc(Oc6ccccn6)cc5)ccnc4c3)o2)CC1`, the Inhibition in the assay with Plasmodium falciparum [1] stood at 100%; in the assay on Plasmodium falciparum [2] it was 99%; with HepG2 it was 13%.
The corresponding values for `CN1CCN(Cc2cccc(-c3ccc4c(Nc5ccc(Oc6ccccc6)cc5)ccnc4c3)c2)CC1` are 100%, 100% and 41%.
On the same counts, the results for `COc1c(C2CCN(CCN3CCC(CNC(=O)c4ccc(-c5ccc(C#N)cc5)cc4)CC3)CC2)ccc2c1CCCC2` are 100%, 100% and 96%.
The corresponding values for `Cc1ccc(NC(=O)NC2CCN(c3ccnc4ccccc34)CC2)cc1.O=C(O)C(F)(F)F` are 97%, 52% and 21%.
With `CCOC(=O)CC[C@@H](NC(=O)c1ccc(NCc2ccc3ccc4nc(C)[nH]c(=O)c4c3c2)cc1F)C(=O)N[C@@H](Cc1c[nH]c2ccccc12)C(=O)OCC`, the Inhibition in the assay with Plasmodium falciparum [1] was 98%; in the assay with Plasmodium falciparum [2], 77%; with HepG2 it was 45%.
